From PubChem BioAssay AID1628 (Sanford-Burnham Center for Chemical Genomics, 2009) come the findings set out here.

The campaign covered roughly 190,000 compounds. About 930 (0.49%) were called active. The list shows a part of the results. Potency and affinity values are given separately. A number with no mark means an inactive call.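 The calls were made as follows: active = z-score of insulin promoter reporter brightness in nuclei below -3 at 5 µM, with at least 500 cells counted; inconclusive = wells with under 500 cells, flagged as toxic or sparse; inactive = the rest.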

This assay is described as follows: insulin promoter down-regulators in MIN6 cells, imaging, high-content screening, mouse beta cells (AID 1628). The note with it: MIN6 insulin promoter GFP reporter, at 5 µM, active compounds read low.
As for `O=c1[nH]c(/C=C/c2ccccc2OC(F)F)nc2c1cnn2-c1ccccc1`, the z-score was 3.2.
In the case of `Cc1ccc(SCCC(=O)N/N=C/c2ccncc2)cc1`, the z-score was 1.59.
With `O=C(NC1=NCCS1)C1Cc2ccccc2CN1C(=O)c1ccccc1` (stereo unspecified), the z-score was 3.06.
As for `CCN1CCN(c2ncc3c(n2)CC(c2cc(OC)c(OC)c(OC)c2)CC3=O)CC1` (stereo unspecified), the z-score is -3.96 (active).
Take `CC(C)CCn1c(CN(C)Cc2ccccc2)nc2c1c(=O)n(C)c(=O)n2C`: the z-score is -5.09 (active).
On to `Cc1ccc(CN2CCN(/N=C/C=C/c3ccccc3[N+](=O)[O-])CC2)cc1`, for which the z-score was -4.13 (active).
As for `COc1ccc(N2CCN(C(=O)C3CCC(Cn4c(=S)[nH]c5ccccc5c4=O)CC3)CC2)cc1` (stereo unspecified), the z-score is -3.35 (active).
Turning to `O=C(NCCCN1CCCCCC1)C1CC(=O)N(C2CCCC2)C1` (stereo unspecified), the z-score was 4.02.
As to `Nc1c(C(=O)Nc2nc3ccccc3s2)sc2nc(-c3cccs3)ccc12`, the z-score was 5.64.
With `Cc1cc2nc3c(=O)n(C4CCCCC4)c(=O)[nH]c3nc2cc1N`, the z-score was 7.94.
As to `O=C(/C=C/c1cn(CC(O)CN2CCCCCC2)c2ccccc12)c1cccs1` (stereo unspecified), the z-score was 5.06.
Take `Cc1cc(C)n(-c2ccc(C(=O)OCC(=O)N(CC(C)C)C3CCS(=O)(=O)C3)cc2)n1` (stereo unspecified): the z-score is 3.33.
Regarding `Cc1cc(C)c(C#N)c(SCC2COc3ccccc3O2)n1` (stereo unspecified), the z-score is 3.48.
`CCCCC(=O)NC(c1cccs1)c1cc(Cl)c2cccnc2c1O` (stereo unspecified): the z-score is -5.86 (active).
The same measure for `C=C(C)c1cccc(C(C)(C)NC(=O)NCC2COCCO2)c1` (stereo unspecified): 0.86; for `Oc1ccc(CN2CCC(Cc3ccccc3)CC2)c2cccnc12`: -5.12 (active); for `CC(=O)Nc1ccc2nc(NC(=O)COc3cccc(C)c3)sc2c1`: 1.98.
Take `Cc1ccc(Cn2c(=N)n(CC(O)c3ccco3)c3ccccc32)cc1` (stereo unspecified): the z-score is -11.4 (active).
On to `CN1C2CCC1/C(=C/c1cccn1C)C(=O)/C2=C\c1cccn1C`, for which the z-score was 3.1.
The same measure for `CCc1ccc(NC(=O)c2cc(C(C)C)on2)cc1`: 3.36.
The same measure for `O=C(Nc1ccccc1)C(O)C(O)C(=O)Nc1ccccc1` (stereo unspecified): -0.63; for `Nc1ccc(-c2nc3nc(N)nc(N)c3nc2-c2ccc(N)cc2)cc1`: 4.9; for `Cc1sc(-n2c(C)cc(/C=N/n3cnnc3)c2C)c(C#N)c1C`: -4.46 (active).
Regarding `Cc1ccc(-c2nnc(N3CCN(C(=O)c4ccco4)CC3)c3ccccc23)cc1`, the z-score was -4.39 (active).
As for `COc1ccc(OC)c(/C(O)=C/C(=O)C(=O)Nc2cc(C)cc(C)c2)c1`, the z-score was -5.01 (active).
With `COc1cc(N2CCCC2)c(OC)cc1/C=C(/C#N)c1cccc(F)c1`, the z-score is 3.95.
Take `O=C(CSc1nnc(-c2cccs2)o1)N1CCOCC1`: the z-score is -4.31 (active).
For `Nc1c(C(=O)C2CC2)sc2nc(-c3cccs3)cc(C(F)(F)F)c12`, the z-score is 15.5.
For the compound `COc1ccc(-n2c(Cc3cccn3C)nnc2SCC(=O)Nc2cccc(C)c2C)cc1`, the z-score was 3.05.
Regarding `O=C(/C=C/c1cccs1)N1CCOCC1`, the z-score was -5.7 (active).
The same measure for `CCCCn1c(=O)[nH]c2nc3cc(N)ccc3nc2c1=O`: 4.83; for `COc1cccc(C2=N/C(=C\N(C)C)C(=O)O2)c1`: 0.86.
For the compound `O=C(CCn1c(=O)sc2ccccc21)Nc1cccnc1`, the z-score is 0.79.
As for `CCOC(=O)c1sc(-c2ccccc2)cc1NC(=O)CSc1nnnn1C`, the z-score is -3.34 (active).
With `Cc1ccn2c(=O)cc(C)nc2c1`, the z-score was 2.27.
For the compound `CCOC(=O)C(C)S(=O)(=O)c1ccc(C(F)(F)F)cn1` (stereo unspecified), the z-score is -4.01 (active).
As to `O=C(NC1(C(F)(F)F)NC(=O)N(c2ccc(F)c(Cl)c2)C1=O)c1ccncc1` (stereo unspecified), the z-score was 4.5.
As for `O=c1[nH]c2ccccc2nc1/C=C/c1ccc(F)cc1`, the z-score was 5.99.
On to `Nc1ccc2c(c1)Cc1cc([N+](=O)[O-])ccc1-2`, for which the z-score was 7.76.
Consider `CCOCCCNC(=O)c1ccc(N2CCCC2)c(NS(=O)(=O)c2ccc(C)cc2)c1`, for which the z-score is 3.4.
Take `CCCCSc1nnc(CCCCCNC(=O)OC(C)(C)C)o1`: the z-score is -4.83 (active).
As for `Cc1cc(C(=O)COc2ccc(-c3nnco3)cc2)c(C)n1Cc1ccccc1`, the figure is -4.66 (active); as for `O=C(NN=C1CCN(Cc2ccccc2)CC1)c1cccc(S(=O)(=O)Nc2ccccc2Cl)c1`, 3.03; as for `COc1ccc(N(CC(=O)Nc2cc(OC)ccc2OC)S(C)(=O)=O)cc1`, 0.8.
As for `CCN1C=CC2=C(C#N)C(N)C(C#N)(C#N)C(c3ccccc3C(F)(F)F)C2C1` (stereo unspecified), the figure is 11; as for `CN(CCCNC(=O)CN1C(=O)CC(C)(C)S(=O)(=O)c2ccccc21)C1CCCCC1`, 3.03.
`COc1ccc(NC(=S)N(CCCN2CCOCC2)C(C)c2cc3cccc(OC)c3o2)cc1` (stereo unspecified): the z-score was 2.54.
For the compound `O=C(CN1CCN(C(=O)c2ccco2)CC1)Nc1ccccc1-c1ccccc1`, the z-score is -4.53 (active).
The same measure for `Cc1ccccc1N1C(=O)CC(c2c[nH]c3ccccc23)C1=O` (stereo unspecified): 3.5.
In the case of `Cc1cc(S(=O)(=O)NC2CCCCC2)c(C)s1`, the z-score was 3.49.
As to `N=c1c2c(-c3ccccc3)c(-c3ccccc3)oc2ncn1CCCN1CCOCC1`, the z-score is -3.3 (active).
`C=C(C)Cn1c(CCCNC(=O)CC)nc2ccccc21`: the z-score is 0.76.
Take `CCOc1ccc2[nH]c(=O)c(CN(CCc3ccccc3)C(=O)N3CCOCC3)cc2c1`: the z-score is 5.49.
In the case of `COc1ccc(N2CCN(C(=O)CSc3nc4c(c(=O)n(C)c(=O)n4C)n3C(C)C)CC2)cc1`, the z-score was -3.09 (active).
As to `CN(/C(=N\S(=O)(=O)c1ccccc1)c1ccccc1)c1ccc(O)cc1`, the z-score was 1.42.
As for `COc1ccc(Cl)cc1NC(=O)c1c(-c2ccccc2)noc1C`, the figure is 18; as for `COc1cccc(-c2nc(N3CCCCC3C)c3ccccc3n2)c1O` (stereo unspecified), -3.15 (active); as for `CNc1nc2c(c(=O)n(C)c(=O)n2C)n1Cc1ccccc1`, -5.04 (active).
As to `COc1ccc(CN2C(=O)/C(=C/c3ccc(-c4ccc(Cl)c(C(=O)O)c4)o3)SC2=S)cc1`, the z-score is 5.56.
As for `CC1=C(C(=O)Nc2ccc(F)cc2)C(c2ccncc2)C2=C(CCCC2=O)N1` (stereo unspecified), the figure is 1.21.
Take `CCOc1ccc(-c2c(C#N)c(N)nc3sc(C(=O)c4ccccc4)c(N)c23)cc1`: the z-score is 9.11.
Regarding `Cc1ccccc1-c1nnc(-c2ccc(Cl)cc2)o1`, the z-score is 3.54.
The same measure for `O=C(C1CCC1)N1CCc2cc(S(=O)(=O)NCCN3CCN(c4ccccc4F)CC3)ccc21`: -4.42 (active); for `COc1ccccc1OCC(O)Cn1c(=N)n(CCN2CCCCC2)c2ccccc21` (stereo unspecified): -5.05 (active); for `CCOc1ccccc1C(=O)Nc1nnc(COC)s1`: 0.76.
As for `CC(=O)CCc1c(C)c2cccc(C)c2[nH]c1=O`, the z-score is -0.43.
For `CC(C)NC(=O)/C(C#N)=C/c1ccc(N(C)C)o1`, the z-score was 9.4.
In the case of `O=C(c1ccco1)N1CCN(C(=O)N2c3ccccc3Sc3ccccc32)CC1`, the z-score is -3.22 (active).
As to `Cc1c(NC(=O)CN2CCN(c3ccc([N+](=O)[O-])cc3)CC2)c(=O)n(-c2ccccc2)n1C`, the z-score was -3.45 (active).
The same measure for `COC(=O)c1cc(CSc2nc3ccc(C)cc3[nH]2)oc1C`: -3.9 (active); for `COc1ccc(C2=NC(=O)/C(=C\c3cc(OC)c(OC)c(OC)c3)O2)cc1`: 3.04; for `CCCCCc1cc(=O)oc2c(C(CCN3CCCC(C)C3)c3ccc(OC)cc3)c(OC)cc(OC)c12` (stereo unspecified): -3.09 (active).
As for `CCC(Sc1nnc(C)s1)C(=O)Nc1nccs1` (stereo unspecified), the z-score is 1.54.
`COC(=O)CCC(NC(=O)c1cc(C)oc1C)C(=O)OC` (stereo unspecified): the z-score is 0.79.
Consider `O=C(NCCCN1CCN(Cc2ccccc2)CC1)C1CCN(c2nnc(-n3cccc3)s2)CC1`, for which the z-score is -4.79 (active).
For `O=C(CSc1nnc(SCc2ccc(Cl)cc2)s1)N1CCOCC1`, the z-score is -0.99.
Take `O=c1oc2ccccc2c(NCc2cccc(F)c2)c1[N+](=O)[O-]`: the z-score is 1.25.
Regarding `CCN(CC)c1ccc(/C=N/Nc2nc(C)cc(C)n2)cc1`, the z-score was -3.23 (active).
Regarding `COc1cc(C2C(C#N)=C(C)NC3=C2C(=O)CC(C)(C)C3)ccc1O` (stereo unspecified), the z-score is -4.47 (active).
As to `COc1cc(OC)c2cc(C(=O)N/N=C/c3cccc(OC)c3O)[nH]c2c1`, the z-score was -3.6 (active).
As for `COc1ccc2nc3ccccc3nc2c1`, the z-score was -1.09.
Regarding `COC(=O)c1cn(NC(=O)/C=C/c2cc(OC)ccc2OC)c(=O)c2ccccc12`, the z-score was -3.15 (active).
With `Cc1cc(N/N=C/c2ccc([N+](=O)[O-])o2)nc2ccccc12`, the z-score is 8.56.
As for `CCOc1cccc(-c2nnc3sc(-c4cc(OC)c(OC)c(OC)c4)nn23)c1`, the figure is -3.61 (active); as for `CCCN(CCC)S(=O)(=O)c1ccc(C(=O)OCCN2C(=O)c3cccc4c(N5CCOCC5)ccc(c34)C2=O)cc1`, 6.18; as for `CCOc1cc(/C=N/Nc2nc3ccccc3[nH]2)cc(Br)c1OCC(=O)N(C)C`, -3.72 (active).
The same measure for `N/C(=N\OC(=O)N1c2ccccc2Sc2ccccc21)c1ccccc1`: -3.28 (active).
Consider `Cc1cc(N2CCC(C(=O)N3CCN(c4cccc(C)c4C)CC3)CC2)n2ncnc2n1`, for which the z-score is -4.36 (active).
`CCOc1ccc(C2=C(C=Nc3c(C)n(C)n(-c4ccccc4)c3=O)C(c3ccc(F)cc3)c3ccccc3O2)cc1` (stereo unspecified): the z-score is -4.16 (active).
Regarding `CCN1C(=O)CSc2ccc(C(=O)NCc3ccccc3OC)cc21`, the z-score is 3.1.
In the case of `Cc1ccc(NC(=O)/C=C/c2ccc([N+](=O)[O-])s2)c(C)c1`, the z-score is 13.3.
For the compound `CCSc1nc2c(c(=O)[nH]c(=O)n2C)n1C`, the z-score is -1.45.
With `Cc1ccc(NC2=NCC(=O)N2C2CCCC2)c(C)c1`, the z-score is 0.57.
The same measure for `Cn1c(=O)c(N)c2c3c(c(Br)ccc31)C(=O)c1ccccc1-2`: 16.9.
As to `Cc1ccccc1NCC(=O)N/N=C/c1c[nH]c2ccccc12`, the z-score is 4.05.
As to `CC(C)NC(=O)NC(=O)COC(=O)c1cccc(S(=O)(=O)N2CCCCC2)c1`, the z-score was 4.62.
